Assay results published in PubChem BioAssay AID1159606 (Sanford-Burnham Center for Chemical Genomics, 2016).
Out of some 360,000 compounds screened, about 7,300 (2%) were called active. Cut-off read from the data, not from the text of the source: active = inhibition above about 50%; inactive = the rest. Only a selection was taken, and actives are over-represented in it overall.

Experiment: blockers of TWEAK-induced Fn14 reporter activity – luciferase reporter cells, uHTS, primary screen (AID 1159606)
Conditions: TWEAK-stimulated Fn14 reporter cells, luciferase luminescence, 8 h; at 10 µM; hits give high values

inhibition, active:
COc1cc(CC(=O)Nc2nc(-c3ccc(F)c(F)c3)cs2)cc(OC)c1OC 60.3%
COc1ccc(-c2csc(Nc3ccccn3)n2)cc1 68.4%
CCSc1nsc(NC(=O)Nc2cccc(C(C)=O)c2)n1 87.9%
CCOc1ccc(/C(O)=C2\C(=O)C(=O)N(c3ccc(OC)cc3)C2c2ccccc2[N+](=O)[O-])cc1 (stereo unspecified) 68.4%
CC(=O)c1c(C)[nH]c(C(=O)OCC(=O)Nc2sc3c(c2C#N)CCCC3)c1C 64.3%
CC(=O)Nc1ccc(NC(=O)C(C)OC(=O)c2ccccc2C(=O)c2ccc(Cl)c([N+](=O)[O-])c2)cc1 (stereo unspecified) 95.7%
COc1ccc(C(=O)n2nc(-c3ccc(Cl)cc3)nc2N)cc1OC 64.1%
S=C(NN=Cc1ccccn1)Nc1ccccn1 105%
CCOC(=O)C(NS(=O)(=O)c1ccc(C)cc1)(C(F)(F)F)P(=O)(OCC(C)C)OCC(C)C (stereo unspecified) 56.7%
c1ccc(-n2ncc3c(N4CCCC4)ncnc32)cc1 62.5%
COC(=O)CCNc1ccc2c(c1)OCCO2 93.8%

inhibition, inactive:
COC(=O)C1(C(=O)OC)C/C=C\CN(S(=O)(=O)c2ccccc2[N+](=O)[O-])CCC1 -4.25%
S=c1[nH]nc2c3c4c(sc3ncn12)CCCC4 3.72%
COc1ccccc1Cc1c(-c2ccc(Cl)cc2)nc2c3ccccc3ccn12 -9.82%
COCCNC(=O)c1cc2c(Br)ccc(Br)c2nc1N 2.81%
CNc1cncc(-c2ccc(NS(C)(=O)=O)cc2)n1 34.6%
CCN1CCN(C(=O)CCN2C(=O)c3ccccc3C2=O)CC1 -7.32%
Cc1cc(OCCOc2cccc3cccnc23)c(C)cc1Cl -15.2%
CN(C(=O)c1ccccn1)c1nnc(-c2ccccn2)s1 -1.91%
C[C@H](CO)N1C[C@H](C)[C@H](CN(C)C(=O)Nc2ccc(C(F)(F)F)cc2)Oc2c(NC(=O)c3ccncc3)cccc2C1=O 7.86%
Cc1c(NC(=O)C(C)OC(=O)c2ccccc2O)c(=O)n(-c2ccccc2)n1C (stereo unspecified) 2.88%
CCOc1cc2[nH]c(=S)n(CCN3CCCCC3C)c(=O)c2cc1OCC (stereo unspecified) -2.73%
O=C1NC(c2ccncc2)Nc2sc3c(c21)CCCC3 (stereo unspecified) -14.9%
COc1ccc(NC(=O)CN(C)C(=O)Cc2coc3cc(C)c(C)cc23)cc1 -4.06%
COc1ccc(S(=O)(=O)N2CCOCC2)cc1NC(=O)CC1CC2CCC1C2 (stereo unspecified) 3.62%
O=C(NCc1ccccc1Cl)c1csc([C@@H]2O[C@H](CO)[C@@H](O)[C@H]2O)n1 -0.12%
Cc1ccccc1OCC(=O)NNC(=O)c1cc(S(=O)(=O)N(C)C)ccc1N1CCCC1 -9.51%
COCn1c(C(O)c2ccccc2)cc2ccccc21 (stereo unspecified) 3.63%
N#Cc1cccc(NC(=O)c2cc(C3CCCCN3C(=O)CCc3ccccc3)on2)c1 (stereo unspecified) 26.1%
COc1ccc(C(=NN)c2ccc(OC)cc2)cc1 -20.6%
CCNC(=S)NNC(=O)c1ccc2ncccc2c1 1.76%
C#CCN(N(C)c1ncc(C(F)(F)F)cc1Cl)S(=O)(=O)c1ccc2ccccc2c1 18%
COCc1c(N)c(C)nc(Cl)c1C#N 12.4%
Cc1cc(Cl)c(S(=O)(=O)N(C)C)cc1OCC(N)=O 12.6%
C=CCNc1nc(N)c(C(=C(C#N)C#N)c2ccccc2)s1 17.7%
CCNc1nc(N)nc(-c2cc(Cl)ccc2OC)n1 -2.01%
COc1c(C)c2c(c(O)c1C/C=C(\C)CCC(=O)O)C(=O)OC2 -6.73%
COc1ccc(Nc2cc(=O)oc3ccccc23)cc1 12.8%
COc1ccc(CCNC(=O)c2ccccc2-c2ccccc2C(=O)O)cc1OC 4.96%
CC1CC(=S)Nc2ccccc2N1Cc1ccccc1 (stereo unspecified) 13.5%
CCCn1c(N)c(N(CCOC)C(=O)C2CCCC2)c(=O)[nH]c1=O -6.44%
O=S(=O)(Nc1ccccc1N1CCOCC1)c1ccc(Cl)s1 4.55%
Cc1ccc(-c2cc(N)on2)cc1 -5.28%
COC(=O)c1cccc(C(=O)N2CCCC(Nc3ccc4c(c3)OCCO4)C2)c1 (stereo unspecified) 13.2%
CN1C(CC(=O)Nc2ccc(Br)cc2)c2ccccc2CC1(C)C (stereo unspecified) 12.1%
Cc1ccc(-c2noc(CSc3nnc(-c4ccncc4)n3-c3ccc(F)cc3)n2)cc1 1%
Cc1nn(-c2ccc(F)cc2)c(Cl)c1/C=C(/CCC(=O)O)c1nc2ccccc2s1 -0.77%
CC1(NC(=O)CCS(=O)(=O)c2ccc(Cl)cc2)CCS(=O)(=O)C1 (stereo unspecified) 17.8%
CN(C)S(=O)(=O)c1ccc(Oc2ccc(S(=O)(=O)N(C)C)cc2)cc1 6.23%
Cc1ccc2oc(=O)c3cnn(CC(=O)N4CCCCCC4)c3c2c1 -7.9%
CN(C)c1nc(=Nc2cccc(Cl)c2)ss1 5.73%
CCc1ccc(Oc2coc3cc(OC(=O)c4cc5ccccc5oc4=O)ccc3c2=O)cc1 -16.7%
CCC(=O)N1Cc2cc(C(=O)NCc3cccc(F)c3)nc(-c3cccc(C4=CCCC4)c3)c2[C@H]1CCO -7.06%
Cc1cc(C(=O)N2CCN(c3ccccn3)CC2)c(C)o1 -12.8%
O=C1CCC(=O)N1c1ccc(NCCc2ccccc2F)c([N+](=O)[O-])c1 -12.8%
CC(Nc1ccc([N+](=O)[O-])cc1[N+](=O)[O-])c1ccccc1 (stereo unspecified) -18.4%
